Source: the supplement of paper PMC10338343
± gives the standard deviation.

Key:
[1] = tested on: MILI (PIWIL2) piRISC loaded with L1MC piRNA (26 nt); experiment: pre-steady-state target cleavage rate (min^-1); guide: L1MC piRNA 5'p-UAACUAAAUACUAUGCAAGCUGUAGG; higher = faster piRNA-guided slicing of the target
In short: (§1)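 Cleave-'n-Seq reactions paired 0.1 nM transcribed, DNA-blocked target RNA library with 1 nM active affinity-purified piRISC holding one synthetic guide, plus or minus 500 nM GTSF1 partner protein, in HEPES–potassium acetate buffer at 33 °C for 0–8 or 0–960 min. After sequencing of uncleaved targets and normalisation to depth and weakly complementary targets, the pre-steady-state cleavage rate was taken from a burst-and-steady-state fit. Three trials were pooled, and k3 was capped at 0.0001 min^-1.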

[2] = tested on: EfPiwi piRISC loaded with L1MC piRNA (26 nt); experiment: pre-steady-state target cleavage rate (min^-1); auxiliary factor: 500 nM Ephydatia muelleri Gtsf1; guide: L1MC piRNA 5'p-UAACUAAAUACUAUGCAAGCUGUAGG; MIWI and MILI are mouse PIWI proteins and EfPiwi is from a freshwater sponge; tags in brackets are library labels; higher = faster piRNA-guided slicing of the target
In short: as §1

[3] = auxiliary factor: 500 nM mouse GTSF1
[4] = auxiliary factor: none (no GTSF1)

Row | Sequence | pre-steady-state target cleavage rate [1, 3] | pre-steady-state target cleavage rate [1, 4] | pre-steady-state target cleavage rate [2]
1 | UCCUGGAUGUCCUUGCAUAGUGUUUAGUUA | 0.0572 ± 0.012 | 0.00445 ± 0.0025 | 0.00951 ± 0.0035
2 | UCCUGGAUCAACUUGCAUAGUAUUUAGUUA | 0.265 ± 0.017 | 0.00729 ± 0.0025 | 0.0635 ± 0.018
3 | UCCUGGAUGACCAUGCAUAGUAUUUAGUUA | 0.0729 ± 0.022 | 0.00375 ± 0.0034 | 0.00488 ± 0.0028
4 | UCCUGGAUGUGCUGGCAUAGUAUUUAGUUA | 0.118 ± 0.012 | 0.0112 ± 0.0037 | 0.00525 ± 0.0029
5 | UCCUGGAUCAGCUUGCAUAGUAUUUGGUUA | 0.245 ± 0.018 | 0.0139 ± 0.003 | 0.00498 ± 0.002
6 | UCCUCCUAGUCCUUGCAUAGUAUUUAGUUA | 0.235 ± 0.018 | 0.00692 ± 0.0015 | 0.0173 ± 0.0063
7 | UCCUGGUACAGCUUGCAAGUAUUUAGUUA | 0.113 ± 0.014 | 0.00636 ± 0.0022 | 0.00546 ± 0.0031
8 | UCCUCCUACAGCUUGCAUAGUAUUUUGUUA | 0.177 ± 0.023 | 0.0036 ± 0.0022 | 0.00791 ± 0.0033
9 | UCCUCCUACACCAUGCAUAGUAUUUAGUUA | 0.243 ± 0.019 | 0.00814 ± 0.0024 | 0.145 ± 0.05
10 | UCCUGGAUCAGUUGCAUAGUAUUUAGUUA | 0.257 ± 0.016 | 0.00796 ± 0.002 | 0.0258 ± 0.0051
11 | UCCUGGAUCAGCUUGCAUCGUAUUUAGUUA | 0.0942 ± 0.012 | 0.00789 ± 0.0027 | 0.00918 ± 0.0028
12 | UCCUCCUACAGCUUGCAUAGUAUAUUAGUUA | 0.282 ± 0.019 | 0.00588 ± 0.0024 | 0.0567 ± 0.019
13 | UCCUGGAUCAGCUUUCAUAGUAUUUAGUUA | 0.204 ± 0.018 | 0.0048 ± 0.0029 | 0.0103 ± 0.0032
14 | UCCUGGUACAGGUUGCAAAGUAUUUAGUUA | 0.117 ± 0.012 | 0.0143 ± 0.0038 | 0.00511 ± 0.0028
15 | UCCUGCUAGAGCUAGCAUAGUAUUUAGUUA | 0.237 ± 0.031 | 0.00417 ± 0.0027 | 0.00618 ± 0.0016
16 | UCCUGGAUGAGUUGCAUAGUAUUUAGUUA | 0.108 ± 0.013 | 0.00501 ± 0.0019 | 0.00429 ± 0.002
17 | UCCUGCUUCAGCUUGCAUAGUAUUUAGUAA | 0.224 ± 0.025 | 0.00397 ± 0.002 | 0.00811 ± 0.0033
18 | UCCUGGAACAGGUUGGAUAGUAUUUAGUUA | 0.164 ± 0.02 | 0.00851 ± 0.0024 | 0.00375 ± 0.0014
19 | UCCUGGUACUGGUUGCAUAGUAUUUAGUUA | 0.162 ± 0.042 | 0.0125 ± 0.0045 | 0.0054 ± 0.0031
20 | UCCUGGAUGAGCAUGCAUUGUAUUUAGUUA | 0.0714 ± 0.013 | 0.00843 ± 0.003 | 0.00289 ± 0.0022
21 | UCCUGGAUGAGCUAGCAUAGUAAUUAGUUA | 0.131 ± 0.018 | 0.00472 ± 0.0025 | 0.00293 ± 0.0021
22 | UCCUGGAUGAGCUUGCAUAGUAUUUUAGUUA | 0.163 ± 0.019 | 0.00807 ± 0.0028 | 0.00631 ± 0.0035
23 | UCCUCCUUGAGCUUGCAUAGUAUUUAGUUA | 0.216 ± 0.018 | 0.0051 ± 0.0021 | 0.0223 ± 0.0062
24 | UCCUGCUACAGCUUACAUAGUAUUUAGUUA | 0.274 ± 0.026 | 0.00609 ± 0.0025 | 0.0151 ± 0.0038
25 | UCCUGCUACAGCUUGCAUUGUAUUUAGUAA | 0.176 ± 0.018 | 0.00356 ± 0.002 | 0.00316 ± 0.0014
26 | UCCUGGUACAGCUUGCACAGUAUUUAGUUA | 0.156 ± 0.013 | 0.0127 ± 0.0032 | 0.0505 ± 0.015

Row | Sequence | pre-steady-state target cleavage rate [1, 3] | pre-steady-state target cleavage rate [1, 4] | pre-steady-state target cleavage rate [2]
27 | UCCUGGAUCACUUGCAUAGUAUUUAGUUA | 0.214 ± 0.018 | 0.0066 ± 0.0022 | 0.0567 ± 0.014
28 | UCCUGGAUGUCCUAUGCAUAGUAUUUAGUUA | 0.0987 ± 0.02 | 0.00575 ± 0.0022 | 0.00508 ± 0.0022
29 | UCCUCCUACAGCUAGGAUAGUAUUUAGUUA | 0.276 ± 0.015 | 0.00685 ± 0.0019 | 0.0581 ± 0.014
30 | UCCUGGUAGAGCUUGCAUAGUAUUAAGUUA | 0.207 ± 0.034 | 0.00672 ± 0.0026 | 0.00385 ± 0.0022
31 | UCCUGCUACAGCUUCCUUAGUAUUUAGUUA | 0.251 ± 0.025 | 0.00547 ± 0.0019 | 0.00425 ± 0.0019
32 | UCCUCCUACAGCUUGCAAGUAUUUAGUUA | 0.155 ± 0.017 | 0.00449 ± 0.0021 | 0.00641 ± 0.0026
33 | UCCUGGUACAGCUUGCUUAGUAAUUAGUUA | 0.128 ± 0.036 | 0.0116 ± 0.0032 | 0.00675 ± 0.0033
34 | UCCUGGAUGUGGCUUGCAUAGUAUUUAGUUA | 0.163 ± 0.017 | 0.0089 ± 0.0042 | 0.0125 ± 0.0049
35 | UCCUGGAUCUGCUUGCAUACUAUUUAGUUA | 0.055 ± 0.0088 | 0.0043 ± 0.0023 | 0.00859 ± 0.0023
36 | UCCUCCUACAGCUUGCUUAGUAUUUAGUUA | 0.275 ± 0.015 | 0.00811 ± 0.0021 | 0.0424 ± 0.012
37 | UCCUGCUACACGUUGCAUAGUAUUUAGUUA | 0.289 ± 0.026 | 0.0118 ± 0.0026 | 0.0175 ± 0.0063
38 | UCCUGGAUCAGCUUGCAUAGUAUUUAGUAUA | 0.233 ± 0.021 | 0.00809 ± 0.0032 | 0.0115 ± 0.0043
39 | UCCUGCUACAGCUUCGAUAGUAUUUAGUAA | 0.199 ± 0.03 | 0.00274 ± 0.0022 | 0.00315 ± 0.0026
40 | UCCUCCUACAGCAUGCAAAGUAUUUAGUUA | 0.161 ± 0.015 | 0.00732 ± 0.0021 | 0.0492 ± 0.017
41 | UCCUGGAUCAGCUUGCAUAGUAUUUAGUAA | 0.24 ± 0.016 | 0.00751 ± 0.0025 | 0.00774 ± 0.0024
42 | UCCUGGAUGUGCUUGCAUAGUAUUUAGUA | 0.111 ± 0.019 | 0.00483 ± 0.0024 | 0.00405 ± 0.002
43 | UCCUGGUUCAGCUUGCAUAGUAUUAAGUUA | 0.186 ± 0.029 | 0.00855 ± 0.0027 | 0.00579 ± 0.0021
44 | UCCUGGUACAGCAUGCAAAGUAUUUAGUUA | 0.119 ± 0.014 | 0.0117 ± 0.0036 | 0.00646 ± 0.0023
45 | UCCUGGAUGUCGAUGCAUAGUACUUAGUUA | 0.025 ± 0.0066 | 0.0058 ± 0.0019 | 0.00454 ± 0.0029
46 | UCCUGGAUCAGCUUGCCUAGUAUUUAGUUA | 0.234 ± 0.015 | 0.00686 ± 0.0022 | 0.0512 ± 0.011
47 | UCCUGGAUCACCUUGCAUACUAUUUAGUUA | 0.0453 ± 0.011 | 0.00336 ± 0.0028 | 0.00341 ± 0.0028
48 | UCCUGGUACAGCUUGCAAUAGUAUUUAGUUA | 0.0322 ± 0.0093 | 0.00408 ± 0.0024 | 0.00587 ± 0.0028
49 | UCCUGGAAGAGCUAGCAUAGUAUUUAGUUA | 0.212 ± 0.016 | 0.00677 ± 0.0024 | 0.00727 ± 0.0022
50 | UCCUCCUACAGGAUGCAUAGUAUUUAGUUA | 0.273 ± 0.013 | 0.00736 ± 0.0024 | 0.0467 ± 0.011
51 | UCCUGCUACAGCUUGCAUAGUAUUAGUUA | 0.222 ± 0.026 | 0.0027 ± 0.0027 | 0.00404 ± 0.0022
